# Measured values as given in PubChem BioAssay (NCATS).
# Results filed as inconclusive are left out. Where a call stands in place of a potency, no number is given. Unmarked numbers belong to inactive results. Active and inactive are the calls of the source. The call rests on the fitted dose curve; in most records, active means well fitted cell-killing curve with a large enough effect; inconclusive means small, poorly fitted or top-dose-only effect, or effect the other way; inactive means no such curve, though single readings can be large or run the other way.
# Tests used:
# [1] = Viability qHTS for spleen associated tyrosine kinase inhibitor (SYKi) naive MV4-11 cells (AID 1963823); further: nearly all actives have a fitted effect of over 40% in size
# Procedure, shortened: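 Luminescence from CellTiter-Glo, developed 10 min at room temperature, gave viability of MV4-11 cells never exposed to SYK inhibitor. Cells (500/well) had been incubated with compounds for 72 hr under standard culture conditions.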
# [2] = Viability qHTS for spleen associated tyrosine kinase inhibitor (SYKi) drug resistant MV4-11 cells (AID 1963824); further: nearly all actives have a fitted effect of over 35% in size
# Procedure, shortened: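 CellTiter-Glo luminescence, read 10 min after reagent addition, reports viability after a 72 hr compound exposure. Cells are an MV4-11 line made resistant to SYK inhibition, seeded at 500 per well onto compound-containing plates.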
# Potency means the concentration at half of the fitted maximal effect.
SMILES,Potency [1],Potency [2],viability (% of control) [1],"viability, % of control [2]"
COc1cc(C2c3cc(O)c(OC)cc3CC(CO)C2CO)ccc1O (stereo not drawn),inactive,inactive,–,–
CCC(C)/C=C(C)/C=C/C1=CC2=C(Cl)C(=O)C(C)(OC(C)=O)C(=O)C2=CN1CCCCC(N)C(=O)O (stereo not drawn),inactive,inactive,–,–
CC(C)NC[C@H](O)COc1ccc(CCOCC2CC2)cc1,inactive,inactive,–,–
CC(C)c1cc2c(c(O)c1O)[C@@]13CCCC(C)(C)C1[C@@H](O)[C@@H]2OC3=O (stereo partly drawn),4.53 µM (active),10.1 µM (active),–,–
CC1OC(OC2C(OC3C(O[C@H]4CC[C@@]5(C)C(CC[C@]6(C)C5C(=O)C=C5C7CC(C)(C)CC(O)[C@]7(C)CC[C@]56C)C4(C)C)OC(C(=O)O)C(O)C3O)OCC(O)C2O)C(O)C(O)C1O (stereo partly drawn),–,–,54.7% [at 9.25 µM],71.2% [at 9.25 µM]
C=C(C(=O)OC[C@H]1O[C@@H](OC(=O)/C=C/c2ccccc2)[C@H](O)[C@@H](O)[C@@H]1O)C(O)CO (stereo partly drawn),7.96 µM (active),11.2 µM (active),–,–
C=C1C(=O)O[C@@H]2C[C@@]3(C)C[C@@H](O)C[C@H](C)C3=C[C@H]12,5.17 µM (active),3.66 µM (active),–,–
C[C@@H]1CC[C@]2(C(=O)OC3OC(CO)C(O)C(O)C3O)CC[C@]3(C)C(=CCC4[C@@]5(C)CC[C@H](O)[C@](C)(C(=O)O)C5CC[C@]43C)C2[C@]1(C)O (stereo partly drawn),inactive,inactive,–,–
Cc1c(C(=O)O)c(O)cc2c1C(=O)c1c(O)c([C@@H]3O[C@H](CO)[C@@H](O)[C@H](O)[C@H]3O)c(O)c(O)c1C2=O,inactive,inactive,–,–
